# TEAD-YAP inh: TEAD-YAP interaction inhibition, primary screen, TEAD-YAP interaction inhibitor project, luminescence, HEK-TIYL cells | hit rate 1.4% among 640,000 | TEAD-Gal4/YAP UAS-luciferase luminescence | AID 1259422, 2018 | inhibition, % at 9.12 µM; in the data active = inhibition above about 32%;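 also: 0% = median of test compound wells and 100% = reference inhibitor wells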
# GPR151 activ: activators of human GPR151, primary screen, cell-based, PathHunter beta-arrestin, luminescence; activation, % at 11.2 µM; G-protein coupled receptor 151 (Homo sapiens), Q8TDV0; hit rate 1% among 650,000; AID 1508602, 2020; PathHunter beta-arrestin GPR151 cells; in the data active = activation above about 4.9%;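 also: 0% = median of compound wells and 100% = cells with positive control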
# FBW7 activator: FBW7 E3 ligase activators, primary screen, biochemical, AlphaScreen, human | F-box/WD repeat-containing protein 7 (Homo sapiens), Q969H0 | AlphaScreen FBW7–phospho-cyclin E peptide binding, activator screen | normalized activity (activation), % at 26.1 µM | hit rate 0.13% among 650,000; in the data active = normalized activity above about 1.9%;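 also: purified mutant Fbw7 with reduced substrate affinity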
# MITF inh: MITF inhibitors, primary screen, biochemical, AlphaScreen, human; AlphaScreen MITF homodimerization, bead proximity signal; hit rate 0.91% among 650,000; inhibition, % at 2.6 µM; in the data active = inhibition above about 50%;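 also: 0% = vehicle wells with protein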
# Target sequence (O75030 whole entry, looked up): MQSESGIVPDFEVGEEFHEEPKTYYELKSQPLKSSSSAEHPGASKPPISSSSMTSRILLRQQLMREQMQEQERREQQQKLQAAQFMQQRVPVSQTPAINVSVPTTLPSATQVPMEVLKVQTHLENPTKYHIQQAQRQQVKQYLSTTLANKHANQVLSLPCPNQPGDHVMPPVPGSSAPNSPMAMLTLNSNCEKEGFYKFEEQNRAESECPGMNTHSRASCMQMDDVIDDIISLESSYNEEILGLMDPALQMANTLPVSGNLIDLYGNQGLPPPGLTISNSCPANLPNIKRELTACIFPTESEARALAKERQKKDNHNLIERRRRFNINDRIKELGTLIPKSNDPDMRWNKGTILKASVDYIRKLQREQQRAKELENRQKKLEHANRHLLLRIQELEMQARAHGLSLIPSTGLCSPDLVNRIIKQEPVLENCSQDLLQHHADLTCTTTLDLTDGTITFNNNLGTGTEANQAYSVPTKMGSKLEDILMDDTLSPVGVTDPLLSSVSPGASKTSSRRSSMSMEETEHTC
# The depositor's hits bear a star. Compounds with a hit are over-represented: about 3.4% of the library has one in this group of screens.
SMILES,TEAD-YAP inh,GPR151 activ,FBW7 activator,MITF inh
O=C(Nc1ccc(Nc2ccccc2)cc1)c1ccc(C(=O)c2ccccc2)o1,43*,3,0,9
COc1ccc(-c2cnn3ccc(NCCO)nc23)cc1OC,57*,0,0,-4
O=C(NCc1ccncc1)c1cnc2ccccc2n1,13,-1,0,4
COc1ccc(-c2c(C)oc3cc(OS(C)(=O)=O)ccc3c2=O)cc1OC,34*,-1,0,13
COc1ccc2c(c1)OC/C(=C\c1ccc(OC)c(O)c1)C2=O,42*,0,1,1
c1cc(CNc2ccc3ncc(-c4ccc5c(c4)OCO5)n3n2)ccn1,50*,0,0,5
O=C(COC(=O)c1ccccc1C(F)(F)F)c1ccc([N+](=O)[O-])cc1,38*,0,0,-10
Cc1ccc(NC(=O)CN2C(=O)N/C(=C/c3cccn3-c3ccc(C(=O)O)cc3)C2=O)cc1,1,0,0,79*
C=CCNc1nnc(SCC(=O)NC(C)(C)C)s1,0,-1,0,8
O=C(Nc1ccccc1-n1ccnc1)c1ncoc1-c1ccccc1C(F)(F)F,6,1,0,8
CCCC(=O)NC(c1cccc([N+](=O)[O-])c1)c1ccc2cccnc2c1O (stereo not given),66*,1,-2,31
CC(C)n1cnc2c(Nc3ccccc3)nc(Nc3cnccn3)nc21,-24,0,0,9
CCOc1cccc(C(Nc2cccc(C)n2)c2ccc3ccc(C)nc3c2O)c1 (stereo not given),-2,-1,0,9
CC(C)N(CCNC(=O)c1cccc(Oc2ccccc2)n1)C(C)C,13,-1,3.1*,-2
Cc1nc2c(ccc3nc(NC(=O)C4=COCCO4)sc32)s1,79*,-6,0,-4
COc1ccc(C(=O)NC(=S)N2CCN(c3ccc([N+](=O)[O-])cc3)CC2)cc1,-1,0,0,17
O=C1CCCN1CCCNc1nc(N2CCCC2CO)nc2c1ncn2-c1ccsc1 (stereo not given),42*,-1,0,12
CC(C)(C)OC(=O)N1CCC2(CC1)N=C(c1ccccc1)C(=S)N2,4,0,0,7
Cc1c(C(=O)OC2CCCC2)[nH]c2c1C(=O)CC(c1ccco1)C2 (stereo not given),55*,3,1,5
Cc1[nH]n(-c2ccccc2)c(=O)c1C(=O)c1cccc(Br)c1,59*,1,0,12
CCOc1ccc2[nH]c(=O)c(CN(Cc3cccnc3)S(=O)(=O)c3ccccc3)cc2c1,41*,0,0,3
CC[n+]1ccc(C(=O)N/N=C/c2ccc3c(c2)OCO3)cc1,7,1,0,5
CSc1ccccc1NC(=O)CN(C)CC(=O)Nc1ccc(C(N)=O)cc1,-4,1,0,14
C=CCNc1ncnc2c1cnn2-c1ccc(C)cc1C,-8,0,0,8
COc1ccc(Br)cc1CN(CCCN(C)C)CCCN(C)C,-6,1,0,48
SMILES,TEAD-YAP inh,GPR151 activ,FBW7 activator,MITF inh
COc1ccc(CN2CCNC(=O)C2CC(=O)N2CCN(CC3CC3)CC2)cc1OC (stereo not given),-4,-1,0,-1
CN1CCN(c2ccc(-c3nc(NCCO)c4ncn(-c5ccccc5)c4n3)cc2)CC1,73*,0,0,-11
CCOc1ccc(C)cc1S(=O)(=O)Nc1ccc(I)cc1,42*,1,0,-5
CN(C)CCCN1C(=O)C(=O)/C(=C(\O)c2ccccc2)C1c1ccccc1F (stereo not given),-17,-1,0,8
O=C(Nc1cccc(F)c1)c1ccc(Oc2ccccc2)cc1,-7,-5,0,-6
Oc1ccc(/C=N/NC(=S)N2CCOCC2)cc1,50*,-3,0,13
O=C(Cc1ccc(NS(=O)(=O)Cc2ccccc2)cc1)N1CCCC1,3,-1,0,-13
Cc1ccc(C(=O)NCCc2ccccc2)cc1,82*,-6,0,-7
CCCOc1ccc(-c2ccc(-c3nc(-c4ccccn4)no3)cc2)cc1,5,-2,0,8
O=c1c(-c2cc3ccccc3o2)coc2cc(O)ccc12,36*,-8,0,1
O=c1cnnc(N/N=C/c2c(O)ccc3ccccc23)[nH]1,88*,-2,0,117*
O=C(c1cc(COc2ccc3ncccc3c2)on1)N1CCCC(O)C1 (stereo not given),10,0,0,5
CN1/C(=C/C(=O)c2ccco2)C(C)(C)c2ccccc21,35*,4,1,5
CCOC(=O)c1sc(NC(=O)CCOc2ccccc2)c(C(=O)OCC)c1C,9,-1,0,8
O=C(O)CCCCCN1C(=O)/C(=C\c2ccccn2)SC1=S,30,0,1.9*,5
COc1ccc2c(c1)CC(c1nc3cc(-c4cn[nH]c4C)ccc3c(=O)[nH]1)CO2 (stereo not given),40*,1,0,10
COc1ccccc1NC(=O)CCCc1nc(-c2ccc(C)cc2)no1,10,0,0,5
CC(=O)Nc1ccc(Nc2nc(-c3c(C)nc4cc(C)ccn34)cs2)cc1,57*,1,0,6
CC(C)CN(CCCNC(=O)/C=C1\Sc2ccccc2NC1=O)CC(C)C,3,0,0,-5
c1ccc(-c2noc(-c3ccncc3)n2)nc1,1,-9,0,11
COc1cccc(NC(=O)CN2CCN(Cc3nc(-c4ccc(F)cc4)cs3)CC2)c1,33*,4,0,15
CCOc1ccc(S(=O)(=O)NCc2cccs2)c2ccccc12,-22,-1,1,12
CCC(C)NC(=O)c1cn(C2CCCCC2)c(=O)c2c1c1ccccc1n2C (stereo not given),4,1,2.3*,14
Cc1cc2nc(-c3ccc(C)c(N)c3)oc2cc1C,36*,-6,0,2
CCC(=O)NC(c1nnc2n1CCN(Cc1ccc(CC)cc1)CC2)C(C)C (stereo not given),9,0,0,13
SMILES,TEAD-YAP inh,GPR151 activ,FBW7 activator,MITF inh
COc1ccc(CCNC(=O)c2ccc3c(=O)n(Cc4ccco4)c(=S)[nH]c3c2)cc1OC,-8,-1,0,-5
c1ccc(Nc2nc(-c3ccc(N4CCOCC4)nc3)nc3c2ncn3-c2ccsc2)cc1,10,-1,0,15
CC(C)C(NC(=O)c1ccc(F)cc1)C(=O)O (stereo not given),1,-1,0,3
C(=N\Nc1nc2ccccc2[nH]1)/c1cccc(/C=N/Nc2nc3ccccc3[nH]2)c1,-12,2,0,8
CC1CCCC(C)N1CCNc1nc2ccccc2c2nc(-c3cccnc3)nn12 (stereo not given),81*,0,0,3
COc1ccc(C(=O)Nn2c(SCC(=O)NCc3ccccc3)nc3ccccc3c2=O)cc1,74*,0,0,-4
O=C(O)CCC(=O)N(Cc1cccnc1)Cc1cccc(F)c1,49*,0,0,8
CC1CN(c2nc3ccccc3nc2C(C#N)C#N)CC(C)O1 (stereo not given),2,0,0,6

# Assay outcomes from PubChem BioAssay.
